This is one part of a sample in which hits are shown more often than they occur.
LmPK inhibitor: blocks Leishmania mexicana pyruvate kinase activity. Q27686. purified LmPK, Kinase-Glo ATP luminescence, 1 h. Potency, µM (series often up to 57.5 µM), for the others: at the top dose activity change, negative = inhibition, hits mostly inhibitors. 290,000 compounds, 0.37% hits. AID 1721; also: potency is read from the fitted curve at half-maximal effect; % is scaled to controls: 0 for no effect and ±100 for the full control effect
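ATP generated from ADP (0.1 mM) and PEP (0.5 mM) by 0.1 nM LmPK over 1 h at room temperature (pH 7.2 imidazole buffer) was detected by coupled luciferase luminescence. Values were normalized to uninhibited and no-enzyme wells.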
Shiga inhibitor: inhibitors of Shiga toxin in Vero cells. Vero cells, Shiga toxin protein synthesis inhibition reporter. inhibition, % at 38.7 µM. 290,000 compounds, 9.2% hits; in the data active = inhibition mostly above about 28%, no sharp cut-off; inactive = mostly below about 43%; also: 0% is about no effect
TbPYK inhibitor: inhibitors of Trypanosoma brucei pyruvate kinase; 410,000 compounds, 0.12% hits; Q57TT1; AID 624173; TbPYK enzyme, Kinase-Glo Plus ATP luminescence, 45 min; Potency, µM (highest dose often 76.8 µM), without a hit: at the highest dose activity, negative = inhibition, actives largely listed as inhibitors; also: potency is read from the fitted curve at half-maximal effect; % is scaled to controls: 0 for no effect and ±100 for the full control effect; nearly all actives have a fitted effect of over 50% in size
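In this concentration-response screen, enzyme-free wells defined baseline while DMSO plates tracked drift. Each reaction combined TbPYK, substrate, compound and 130 uM ADP for 45 min at room temperature. Kinase-Glo Plus luminescence gave the signal.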
Giardia FBPA inh: blocks Giardia fructose-bisphosphate aldolase activity; A8B2U2; purified Giardia FBPA; Potency, µM (series often up to 59.6 µM), for inactives: at the highest dose activity, negative = inhibition, actives largely listed as inhibitors; 290,000 compounds, 0.71% hits; AID 2451; also: potency is read from the fitted curve at half-maximal effect; % is scaled to controls: 0 for no effect and ±100 for the full control effect; nearly all actives have a fitted effect of over 55% in size
Target sequence (A8B2U2 whole entry, looked up): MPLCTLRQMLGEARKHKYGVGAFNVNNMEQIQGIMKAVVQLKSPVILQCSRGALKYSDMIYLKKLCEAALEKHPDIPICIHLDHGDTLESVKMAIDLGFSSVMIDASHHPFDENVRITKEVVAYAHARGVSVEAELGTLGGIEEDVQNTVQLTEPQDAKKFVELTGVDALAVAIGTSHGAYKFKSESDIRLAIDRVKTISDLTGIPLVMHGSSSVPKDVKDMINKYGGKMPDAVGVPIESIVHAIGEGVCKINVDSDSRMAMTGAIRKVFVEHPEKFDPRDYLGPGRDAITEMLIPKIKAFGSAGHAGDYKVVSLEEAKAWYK
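40 nM FBPA preincubated 10 min at RT with compound (up to 57.5 uM final), then substrate plus GAPDH/TPI/NAD/arsenate coupling and diaphorase/resazurin added. Fluorescence read after 20 min at RT, 525/598 nm.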
Sm TGR block: inhibitors of Schistosoma mansoni thioredoxin glutathione reductase | AID 485364 | 360,000 compounds, 3% hits | purified TGR, DTNB reduction, TNB absorbance 405 nm | Q962Y6 | Potency, µM (doses to about 114 µM), without a hit: top-dose activity change, negative = inhibition, usual class: inhibitors; also: potency is read from the fitted curve at half-maximal effect; % is scaled to controls: 0 for no effect and ±100 for the full control effect; nearly all actives have a fitted effect of over 60% in size
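Kinetic colorimetric format: TGR-catalysed, NADPH-driven DTNB reduction monitored via TNB absorbance. Enzyme dispensed at 20 nM; compound exposure 15 min at room temperature before reaction start.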
CHX counter: counter-screen for Shiga toxin inhibitors: cycloheximide protein synthesis inhibition; 300,000 compounds, 12% hits; cell reporter, cycloheximide protein synthesis inhibition counterscreen; AID 2314; max response, %; in the data active = max response mostly above about 13%, no sharp cut-off; inactive = mostly below about 14%; also: read at 38.3 µM for the half of the compounds with a filed dose; 0% is about no effect
* marks the source's active call; other numbers are inactive results; i = inactive; ? = inconclusive; / = not tested or not shown; [ ] = another dose, or the depositor's remark. Unless noted, calls follow the shape of the dose curve; as a rule, active = well fitted curve in the direction sought with a large enough effect; inconclusive = small, poorly fitted or top-dose-only effect, or another doubt; inactive = no such curve, though single readings can be large; an effect the other way counts as inactive or inconclusive.

SMILES | LmPK inhibitor | Shiga inhibitor | TbPYK inhibitor | Giardia FBPA inh | Sm TGR block | CHX counter
CC(=NCc1ccco1)c1c(O)n(C2CCCCC2)c(=O)[nH]c1=O | 3% | -3 | 3% | -3% | 0% | 4
O=C1NC2(CCCCC2)C(=O)N1/N=C/c1ccc(O)cc1O | 9% | 53* | ? | 1% | 0% | 38*
CCOC(=O)C1(Cc2cccc(OC)c2)CCN(C2CCOCC2)CC1 | 2% | 82* | -4% | -15% | 0% | 33*
O=C(CSc1nc2ncccc2o1)Nc1ccc(Cl)cc1F | / | / | -1% | / | -7% | /
Clc1ccc(SCc2cn3ccccc3n2)cc1 | -1% | 54* | 6% | 1% | -1% | 37*
C#Cc1ccc([C@@H]2C=C(C(=O)OCC=C)O[C@H](OCCCCO)C2)cc1 | -1% | -12 | -2% | -3% | ? | -2
Fc1ccc(-c2nc3nc4ccccc4nc3n2Cc2ccco2)cc1 | 2% | 125* | -7% | -8% | 20µM* | 44*
O=C(CNC(=O)c1ccc(F)cc1)NCc1ccc(S(=O)(=O)N2CCOCC2)cc1 | / | / | ? | / | 89µM* | /
CCC(=O)c1ccc(OCC(=O)NCc2ccccc2CN2CCCC2)cc1 | / | / | 4% | / | / | /
O=C(CC(C(=O)O)P(=O)(c1ccccc1)c1ccccc1)c1ccc(Br)cc1 (configuration not stated) | 2% | -16 | 1% | 8% | 28µM* | 1
CCCCN(C)CCCNC(=O)Cn1ncc2c3ccccc3n(Cc3cc(C)ccc3C)c2c1=O | / | / | 0% | / | -18% | /
COc1ccc(-c2ccc(SCC(=O)NC3CCCC3)nn2)cc1 | / | / | 2% | / | / | /
O=C(CNCCO)N1N=C(c2cccs2)CC1c1cccs1 (configuration not stated) | 3% | 28 | -1% | 4% | -27% | -1
COc1cccc(NC(=O)c2sc3nc(C)c(C(=O)Nc4ccc(C)cc4C)c(-c4ccco4)c3c2N)c1 | / | / | 0% | / | 2% | /
CC(=NNC(=O)c1cc(C)nc2ccccc12)c1ccc(N2CCOCC2)cc1 | / | / | 7% | / | / | /
Fc1ccccc1/C=N/Nc1nc2ccccc2o1 | 1% | 79* | -3% | -3% | -3% | 50*
CCOc1ccccc1Nc1nc(-c2ccc(C)cc2)c(CC(=O)O)s1 | / | / | -8% | / | 40µM* | /
CCOc1ccc(C2CC(=O)n3nc(-c4ccc(C)cc4)nc3S2)cc1 (configuration not stated) | / | / | 2% | / | 7% | /
Cc1cccc(/C=N/NC(=O)NC2CCCCC2)c1 | 0% | 69* | 2% | 2% | 17% | 39*
COc1cccc(Oc2ccc(C(F)(F)F)cc2NC(=O)c2cccc(F)c2)c1 | -1% | -1 | 10% | 8% | -9% | -2
COc1ccc(-c2cc(C(=O)Nc3ccc(C)c(N)c3)c3ccccc3n2)cc1 | 0% | 118* | 8% | 11% | 1% | 19*
CCOC(=O)c1nc(NCc2ccc(Cl)cc2)c2c(C)noc2n1 | / | / | 1% | / | -1% | /
Cc1c(C(=O)/C=C/c2cccs2)oc2ccc(F)cc12 | 0% | 73* | -6% | 0% | -1% | 36*
COc1cc2c(cc1OC)CN(c1ccc(C(F)(F)F)cn1)CC2 | 5% | 53* | -2% | -3% | 3% | 21*
C=CCn1c(C)nc2c(cnn2-c2ccccc2)c1=O | -2% | 19 | -3% | 11% | 11% | 14*
SMILES | LmPK inhibitor | Shiga inhibitor | TbPYK inhibitor | Giardia FBPA inh | Sm TGR block | CHX counter
C/C(=N\NC(=S)Nc1ccc(C)cc1)c1cccc(N)c1 | 3% | 54* | -2% | -1% | / | 17
CC1CCN(Cc2nnnn2CCCC(=O)NCCc2cnn(C)c2)CC1 | -5% | -3 | 2% | -5% | 1% | -2
CCn1c(C(=O)Nc2ccc(C)cc2C)cc2sc(Cl)cc21 | / | / | -18% | / | 20% | /
Cc1cc2oc(C(=O)N(Cc3ccccc3)C3CCS(=O)(=O)C3)cc(=O)c2cc1C (configuration not stated) | / | / | 4% | / | 7% | /
COc1ccc(C(=O)NCCOc2ccccc2Cl)c(OC)c1OC | -1% | 99* | -6% | -4% | -9% | 54*
Cc1ccccc1CNC(=O)CCCn1c(=O)c2cccn2c2ccccc21 | / | / | 2% | / | 7% | /
CCCS(=O)(=O)NC(=O)C1(C)CCCN(C(=O)c2ccc(F)cc2Cl)C1 (configuration not stated) | / | / | 0% | / | / | /
O=C(CC1NCCc2ccccc21)Nc1ccccc1Cl (configuration not stated) | 1% | 39 | -2% | 1% | 61% | 26*
CCc1ccc(CNC(=O)Cn2nc(C)c3nn(-c4ccc(Cl)cc4)c(C)c3c2=O)cc1 | / | / | 1% | / | 4% | /
